Data as given in PubChem BioAssay.
A number with no mark means an inactive call.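 How the source made its calls: active means viability loss from added drug above about 55%, and viability with drug at most 40%, in both replicates (limit read from the data, passing the limit was not always enough); inconclusive means both conditions met in only one replicate; inactive means neither replicate meets both conditions.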

Experiment: reversal of MRP1-mediated doxorubicin resistance, pilot screen, H69AR cells, doxorubicin co-treatment (AID 601)
Conditions: H69AR cells + 2 uM doxorubicin, CellTiter-Glo, 72 h; at 10 µM; active compounds read high

Question: Which differential viability (reversal) does the source give for `COC(=O)CCn1nnc(-c2ccc(C)cc2)n1` here?
Answer: 3.69%

Question: With `COC(=O)CCC(=O)CN` as the compound, how does the differential viability (reversal) read?
Answer: -4.23%

Question: Which differential viability (reversal) does the source give for `O=C(Nc1ccc(N2CCCC2)cc1)c1cccc(F)c1` here?
Answer: -24.6%

Question: For `Cc1nc(-c2coc3cc(OCC(=O)O)ccc3c2=O)cs1`, which differential viability (reversal) is on record?
Answer: 1.5%

Question: For `CCN1CCc2c(C#N)c(N3CCCCC3)nc(NCc3ccccc3)c2C1`, which differential viability (reversal) is on record?
Answer: -10.1%

Question: With `Cc1ccc(S(=O)(=O)N2CCCN(S(=O)(=O)C3CCS(=O)(=O)C3)CC2)cc1` (configuration not stated) as the compound, how does the differential viability (reversal) read?
Answer: 8.77%

Question: For `COc1nc(NCCc2ccc(OC)c(OC)c2)nc(NC(C)(C)CO)n1`, which differential viability (reversal) is on record?
Answer: 7.75%

Question: Which differential viability (reversal) does the source give for `O=C(O)c1cc(-c2ccccc2)nc2ccccc12` here?
Answer: 2.04%

Question: Which differential viability (reversal) does the source give for `Cc1nc2ccc(C(=O)O)cc2c2c1CC(C)S2` (configuration not stated) here?
Answer: -2.25%

Question: Which differential viability (reversal) does the source give for `COC(=O)c1ccc(COC(=O)c2c(C)nn(Cc3ccccc3Cl)c2Cl)o1` here?
Answer: 4.08%

Question: Which differential viability (reversal) does the source give for `CSc1nnc(-c2cnccn2)n1Cc1ccccc1` here?
Answer: 6.43%

Question: Which differential viability (reversal) does the source give for `COCCNC(=O)C(c1ccc(C)o1)N(Cc1cccs1)C(=O)c1snc(C(N)=O)c1N` (configuration not stated) here?
Answer: 0.375%

Question: For `COc1ccc(CCNC(=O)CSCc2n[nH]c(=O)[nH]2)cc1OC`, which differential viability (reversal) is on record?
Answer: -0.08%

Question: With `CCCOc1cccc(C(=O)Nc2cc(NC(=O)c3ccco3)ccc2OC)c1` as the compound, how does the differential viability (reversal) read?
Answer: -6.07%

Question: Which differential viability (reversal) does the source give for `Cc1cc(S(=O)(=O)N2CCN(c3ccccc3C)CC2)ccc1F` here?
Answer: -0.315%

Question: With `O=S(=O)(c1ccc(Br)s1)N1CCN(c2ccccc2)CC1` as the compound, how does the differential viability (reversal) read?
Answer: -4.09%

Question: For `O=C(CSCc1ccc(F)cc1)NC1CCCC1`, which differential viability (reversal) is on record?
Answer: 13.6%
